Screens: PubChem, National Center for Advancing Translational Sciences (NCATS)
This is one part of a sample in which hits are shown more often than they occur.
FBPA Giardia inh = qHTS Assay for Inhibitors of Fructose-1,6-bisphosphate Aldolase from Giardia Lamblia; A8B2U2; purified Giardia FBPA; Potency, µM (highest dose often 59.6 µM), inactives show top-dose activity, negative = inhibition, most hits filed as inhibitors; 290,000 tested, 0.71% active; AID 2451, 2010; note: potency is the fitted concentration of half-maximal effect; % is set by controls: 0 for no effect and ±100 for the full control effect; nearly all actives have a fitted effect of over 55% in size
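40 nM FBPA preincubated 10 min at RT with compound (up to 57.5 uM final), then substrate plus GAPDH/TPI/NAD/arsenate coupling and diaphorase/resazurin added. Fluorescence read after 20 min at RT, 525/598 nm.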
LmPK inhibitor = qHTS Assay for Inhibitors of Leishmania Mexicana Pyruvate Kinase (LmPK) | Q27686 | 290,000 tested, 0.37% active | purified LmPK, Kinase-Glo ATP luminescence, 1 h | Potency, µM (top dose mostly 57.5 µM), for inactives: at the highest dose activity change, negative = inhibition, actives largely listed as inhibitors; note: potency is the fitted concentration of half-maximal effect; % is set by controls: 0 for no effect and ±100 for the full control effect
Target sequence (Q27686 whole entry, looked up): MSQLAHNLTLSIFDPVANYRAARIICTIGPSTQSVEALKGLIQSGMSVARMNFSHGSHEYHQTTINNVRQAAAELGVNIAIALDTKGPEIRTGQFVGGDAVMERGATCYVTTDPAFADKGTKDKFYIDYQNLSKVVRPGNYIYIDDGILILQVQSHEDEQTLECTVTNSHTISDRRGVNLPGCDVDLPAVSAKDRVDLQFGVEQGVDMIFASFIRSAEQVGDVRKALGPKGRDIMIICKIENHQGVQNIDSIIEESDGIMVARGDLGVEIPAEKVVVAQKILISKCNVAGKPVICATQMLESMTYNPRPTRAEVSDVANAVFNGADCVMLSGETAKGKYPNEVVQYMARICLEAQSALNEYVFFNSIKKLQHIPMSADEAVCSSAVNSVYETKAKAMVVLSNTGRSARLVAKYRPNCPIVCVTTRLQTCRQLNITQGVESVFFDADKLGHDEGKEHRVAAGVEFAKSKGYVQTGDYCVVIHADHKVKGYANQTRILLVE
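Kinase-Glo luminescence read after 1 h RT reaction of 0.1 nM LmPK with 0.5 mM PEP and 0.1 mM ADP. Activity scaled between uninhibited and enzyme-free controls.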
Shiga toxin inh = A qHTS for Small Molecule Inhibitors of Shiga Toxin. 290,000 tested, 9.2% active. Vero cells, Shiga toxin protein synthesis inhibition reporter. inhibition, % at 38.7 µM; in the data active = inhibition mostly above about 28%, no sharp cut-off; inactive = mostly below about 43%; note: 0% is about no effect
RE007 growth inh = qHTS Assay for Inhibitors of the HIV-1 protein Vpr. Potency, µM (highest dose often 92.2 µM), inactives show at the highest dose activity change, negative = less growth, most hits filed as inhibitors. S. pombe RE007 Vpr strain, BacTiter-Glo ATP luminescence, 24 h. AID 651644, 2012. 360,000 tested, 0.21% active; active = well fitted falling curve with a large enough effect; note: potency is the fitted concentration of half-maximal effect; % is set by controls: 0 for no effect and ±100 for the full control effect; nearly all actives have a fitted effect of over 50% in size
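Fission yeast strain RE007, carrying one chromosomally integrated HIV-1 vpr copy, was seeded at OD 0.01 in PMG+AL medium with 23 nL pinned compound. After 24 h at 30 °C and 99% humidity, viability was read by BacTiter-Glo luminescence.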
CHX counter = Cycloheximide Counterscreen for Small Molecule Inhibitors of Shiga Toxin; cell reporter, cycloheximide protein synthesis inhibition counterscreen; max response, %; 300,000 tested, 12% active; AID 2314, 2010; in the data active = max response mostly above about 13%, no sharp cut-off; inactive = mostly below about 14%; note: read at 38.3 µM for the half of the compounds with a filed dose; 0% is about no effect
Tb PYK inh = qHTS of Trypanosoma Brucei Inhibitors; pyruvate kinase (Trypanosoma brucei), Q57TT1; TbPYK enzyme, Kinase-Glo Plus ATP luminescence, 45 min; Potency, µM (titrated, usually from 76.8 µM), for the others: at the top dose activity, negative = inhibition, usual class: inhibitors; 410,000 tested, 0.12% active; note: potency is the fitted concentration of half-maximal effect; % is set by controls: 0 for no effect and ±100 for the full control effect; nearly all actives have a fitted effect of over 50% in size
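Activity of T. brucei pyruvate kinase was followed by Kinase-Glo Plus luminescence after the enzyme reacted 45 min at room temperature with 130 uM ADP (final) and substrate. Test compounds were added before ADP at multiple concentrations.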
* hit, by the source's call. Unless noted, calls come from the whole dose curve; as a rule, active = well fitted curve in the direction sought with a large enough effect; inconclusive = small, poorly fitted or top-dose-only effect, or another doubt; inactive = no such curve, though single readings can be large; an effect the other way counts as inactive or inconclusive.

Screening CCC1CCCCN1C(=O)CCCc1ccccc1 (centres undefined) returned FBPA Giardia inh 10.8%, LmPK inhibitor -1.1%, Shiga toxin inh 70.4*, RE007 growth inh 7.6%, CHX counter 34.9* and Tb PYK inh -2.6%.
O=C(Nc1cnccn1)Nc1cccc(Cl)c1Cl was read as FBPA Giardia inh 16.4%, LmPK inhibitor 1.2%, Shiga toxin inh 16.4, RE007 growth inh 2.2%, CHX counter 26.3* and Tb PYK inh 1.3%.
`O=c1c2oc3ccccc3c2ncn1Cc1ccccc1F` gave FBPA Giardia inh 5.8%, LmPK inhibitor 5.6%, Shiga toxin inh 32.6, RE007 growth inh 1.2%, CHX counter 29.5* and Tb PYK inh 6.7%.
Screening CNC(=O)c1sc(-c2ccccn2)nc1C returned FBPA Giardia inh 0.2%, LmPK inhibitor -7.4%, Shiga toxin inh 10.5, RE007 growth inh 13.1%, CHX counter 3.6 and Tb PYK inh 1.7%.
Screening O=C(/C=C/c1c(F)cccc1Cl)Nc1ccncc1 returned FBPA Giardia inh 1.6%, LmPK inhibitor -2.7%, Shiga toxin inh 95.5*, RE007 growth inh -19.1%, CHX counter 61.5* and Tb PYK inh 2.6%.
COc1ccc(CCNC(=O)c2ccc3c(c2)N(Cc2ccc(F)cc2)C(=O)CS3)cc1OC was read as Tb PYK inh 2.3%.
For O=C(O)C1C2C=CC(O2)C1C(=O)Nc1ccc2c(c1)OCCO2 (centres undefined) the results were FBPA Giardia inh -18.8%, LmPK inhibitor -1.8%, Shiga toxin inh 132.2* and CHX counter 74.6*.
For CN(C(=O)NC1CCCCC1)c1ccccc1 the results were FBPA Giardia inh 1.0%, LmPK inhibitor 1.1%, Shiga toxin inh -11.0, RE007 growth inh 3.6%, CHX counter -3.2 and Tb PYK inh -3.9%.
Screening CCn1cc(C(=O)NCc2ccc(F)cc2)c(=O)c2cc(S(=O)(=O)N(C)C)ccc21 returned Tb PYK inh -3.3%.
Screening CN(C(=O)c1ccc2c(c1)SC1=NS(=O)(=O)CCN12)C(c1ccccc1)c1ccccc1 returned FBPA Giardia inh 0.3%, LmPK inhibitor 2.7%, Shiga toxin inh -15.4, RE007 growth inh 23.6%, CHX counter 10.9 and Tb PYK inh -9.0%.
COc1ccc(-c2csc(NC(=S)NC(=O)/C=C/c3ccco3)n2)cc1OC was read as FBPA Giardia inh -6.6%, LmPK inhibitor -0.1%, Shiga toxin inh -6.8, RE007 growth inh 6.0%, CHX counter -1.5 and Tb PYK inh -4.6%.
`Cc1cc(C)nc(N2CCC(C(=O)NNC(=O)c3ccccc3)CC2)n1` gave FBPA Giardia inh 4.0%, LmPK inhibitor -6.4%, Shiga toxin inh -8.4, RE007 growth inh 0.8%, CHX counter -3.5 and Tb PYK inh 8.5%.
`Cc1cc(NC(=O)CC2(CC(=O)O)CCCC2)n(C)n1` gave FBPA Giardia inh -6.3%, LmPK inhibitor 0.5%, Shiga toxin inh -5.7, RE007 growth inh 1.0%, CHX counter -1.0 and Tb PYK inh 6.8%.
`CSc1nnc(-c2ccccc2Cl)n1N` gave FBPA Giardia inh -9.2%, LmPK inhibitor -0.6%, Shiga toxin inh -16.1, RE007 growth inh 16.5%, CHX counter 8.8 and Tb PYK inh -3.5%.
Screening Cc1ccnc(NC(=O)c2ccccc2NC(=O)c2ccc(Cl)cc2Cl)c1 returned FBPA Giardia inh -4.8%, LmPK inhibitor 2.1%, Shiga toxin inh 4.4, RE007 growth inh 2.5%, CHX counter 1.5 and Tb PYK inh 2.5%.
For COCC(=O)Nc1nnc(SCC(=O)NCc2cccs2)s1 the results were FBPA Giardia inh -0.6%, LmPK inhibitor -3.0%, Shiga toxin inh -15.3, RE007 growth inh 12.0%, CHX counter 0.8 and Tb PYK inh -6.8%.
Screening CN(C)C(Cc1ccccc1)C(=O)c1ccccc1 (centres undefined) returned FBPA Giardia inh 3.6%, LmPK inhibitor 0.4%, Shiga toxin inh 64.8*, RE007 growth inh -7.5%, CHX counter 33.2* and Tb PYK inh -2.1%.
`O=C(COc1ccc(/C=N/NC(=O)c2cc3ccccc3o2)cc1Cl)Nc1ccccc1` gave FBPA Giardia inh -7.8%, LmPK inhibitor 11.0%, Shiga toxin inh 61.9*, RE007 growth inh 2.1%, CHX counter 47.3* and Tb PYK inh -9.9%.
